Reference: PubChem BioAssay AID1220 (Sanford-Burnham Center for Chemical Genomics, 2008)
The whole screen tested about 190,000 compounds, of which about 1,300 (0.68%) were called active. Cut-off read from the data, not from the text of the source: active = inhibition above about 50%; inactive = the rest. Only a selection was taken, and actives are over-represented in it overall.

biological target: Mannose-6-phosphate isomerase (Homo sapiens) (UniProt P34949); test: human PMI inhibitors, high substrate, primary screen, biochemical, fluorescence intensity, high mannose 6-phosphate (AID 1220); settings: recombinant PMI enzyme, coupled fluorescence intensity; at 20 µM; active compounds read high
Sequence (P34949 whole entry, looked up): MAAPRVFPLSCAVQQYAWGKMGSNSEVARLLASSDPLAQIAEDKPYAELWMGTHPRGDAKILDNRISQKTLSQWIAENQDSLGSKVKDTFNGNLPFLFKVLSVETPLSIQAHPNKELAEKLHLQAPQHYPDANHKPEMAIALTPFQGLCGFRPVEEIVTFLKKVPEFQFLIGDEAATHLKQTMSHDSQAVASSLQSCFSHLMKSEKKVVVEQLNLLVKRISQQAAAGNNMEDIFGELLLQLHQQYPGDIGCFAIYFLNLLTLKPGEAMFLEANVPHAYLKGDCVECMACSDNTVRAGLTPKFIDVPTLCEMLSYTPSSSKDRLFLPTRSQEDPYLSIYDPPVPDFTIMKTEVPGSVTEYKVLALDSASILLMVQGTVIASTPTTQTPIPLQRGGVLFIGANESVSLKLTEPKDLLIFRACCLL

SMILES | inhibition
Cc1cc(O)ccc1Nc1nc(-c2sc(N)nc2C)cs1 | 2% (inactive)
CCN(CC)c1ccc(/C=N/Nc2ccc(C)cc2)c(O)c1 | -70.5% (inactive)
C/C(CC(=O)Nc1cccc(Cl)c1Cl)=N\NC(=O)c1ccccc1N | 3.3% (inactive)
COc1ccc(O)c(/C=N/NC(=O)c2ccc(CSc3nc(C)cc(C)n3)cc2)c1 | -12.2% (inactive)
Nc1c(C(=O)NCc2ccco2)c2nc3ccccc3nc2n1CCc1ccccc1 | 34.8% (inactive)
COc1cc(CN2CCN(Cc3ccc(C)cc3)C(CCO)C2)cc(OC)c1O (stereo not given) | 61.9% (active)
CCN(CC)c1ccc(/C=N/Nc2cccc(C)c2)c(O)c1 | -62.5% (inactive)
CN(Cc1ccc(F)cc1)C(=O)CCc1nnc(-c2ccccc2)o1 | -0.8% (inactive)
O=C(Cc1c(Cl)cccc1Cl)OCC(=O)N1CCc2ccccc2C1 | -1% (inactive)
COc1ccc(OC)c(N=C2C(=O)Nc3ccccc32)c1 | 5.1% (inactive)
COC(=O)CSc1nc(C)cc(N2CCOCC2)n1 | -3.4% (inactive)
Cc1ccc(NS(=O)(=O)c2cc([N+](=O)[O-])ccc2NNC(=S)Nc2cc(C)ccc2C)c(C)c1 | 9.1% (inactive)
COc1ccc(S(=O)(=O)CCC(=O)N2CCN(c3ccc(F)cc3)CC2)cc1 | -1.5% (inactive)
CCOC(=O)Cn1c(-c2cccnc2Cl)nc2cc(Cl)c(Cl)cc21 | 21.1% (inactive)
Cc1nn(-c2ccc(F)cc2F)c2c1-c1nc(N3CCCC3)ncc1CC2 | 38.1% (inactive)
NC(=O)NC(=O)CC1S/C(=N/N=C/c2ccccc2)NC1=O (stereo not given) | -2% (inactive)
O=C(NCCCN1CCOCC1)C(Sc1ccccc1)c1ccccc1 (stereo not given) | 9.2% (inactive)
O=C(N/N=C/c1ccncc1)c1cccc(NC(=O)c2ccc(Cl)cc2)c1 | -140% (inactive)
O=C(C1CCN(S(=O)(=O)N2CCC3(CC2)OCCO3)CC1)N1CCCCC1 | 11% (inactive)
Cc1[nH]c(=S)sc1Cc1ccc(F)cc1 | 6.5% (inactive)
O=C(c1cccc2cccc(O)c12)N1CCCCC1 | 63.7% (active)
COC(=O)c1ccc(COC(=O)CNC(=O)c2ccco2)cc1 | 1.5% (inactive)
Oc1cccc(/C=N/Nc2cc(N3CCCC3)nc(N3CCCC3)n2)c1 | 59.8% (active)
COc1ccc(N2C(N)=C(C#N)C(c3ccsc3)C3=C2CCCC3=O)c(OC)c1 (stereo not given) | 62% (active)
Cc1nnc(N/N=C/c2c(Cl)cccc2Cl)n1N | 32.3% (inactive)

SMILES | inhibition
O=C1/C(=C/c2ccco2)SC(=S)N1C1CCS(=O)(=O)C1 (stereo not given) | 54.7% (active)
Cc1c(NC(=O)c2cc3ccccc3o2)c(=O)n(-c2ccccc2)n1C | -16.9% (inactive)
CC1CCC(C(C)C)C(OCC[N+](C)(C)C)C1 (stereo not given) | 8.9% (inactive)
Clc1ccc(C2NCCc3sccc32)cc1 (stereo not given) | 10.9% (inactive)
COc1cccc(C2=NOC(C(=O)NC3CCCCC3)C2)c1 (stereo not given) | 53.2% (active)
Cc1ccc(C)c(-n2[nH]c3c4c(ccc3c2=O)C(=O)c2ccccc2C4=O)c1 | 58% (active)
Cc1nc(-c2ccc(C(=O)Nc3ccccc3F)cc2)cs1 | -3.7% (inactive)
C=CCn1c(SCC(N)=O)nnc1-c1cccc(Br)c1 | 1% (inactive)
O=C(CCN1CCN(S(=O)(=O)c2ccc(Br)cc2)CC1)Nc1ccccc1F | -6.1% (inactive)
CC(C)(C)NCc1cc2ccccc2[nH]c1=O | 6.8% (inactive)
Cc1cc(C=NCCO)c(C)n1-c1cc(Cl)ccc1Cl | 1.2% (inactive)
O=[N+]([O-])c1cc(Cl)c2cccnc2c1O | 47.2% (inactive)
CC1CC(C)CN(CC(=O)NC(c2ccccc2)c2ccccc2)C1 (stereo not given) | -6.3% (inactive)
O=C(COC(=O)c1c2ccccc2cc2ccccc12)Nc1ncc(C(F)(F)F)cc1Cl | 2.9% (inactive)
CC(=O)c1coc2c1cc(O)c1ccccc12 | 4.7% (inactive)
CC(C)=C1C2C=CC1C(C(=O)Nc1cccc(C)c1)C2C(=O)O (stereo not given) | 0.3% (inactive)
COc1ccc(NC(=O)c2cc(Br)c(Br)s2)cn1 | 53.2% (active)
CC(=O)c1ccccc1OC(=O)CCN1C(=O)C2C3C=CC(C4CC34)C2C1=O (stereo not given) | 59.3% (active)
Cn1c2c(c(=O)n(C)c1=O)C1(C(=O)Nc3ccccc31)C(C#N)=C(N)O2 (stereo not given) | 47.4% (inactive)
Cc1ccc(C2N(C)c3ccccc3-c3nc4ccccc4n32)o1 (stereo not given) | 3.8% (inactive)
CCCSc1cc(NCCOC(=O)CCC)c([N+](=O)[O-])c2nonc12 | 50.7% (active)
CCOc1ccccc1N1CC(C(=O)Nc2ccc3c(c2)OCCO3)CC1=O (stereo not given) | 1.4% (inactive)
COc1c(C(=O)NCCSC(C)(C)C)ccc2ccccc12 | 2.8% (inactive)
COc1cc(NS(=O)(=O)c2ccc(C)cc2)c2ncccc2c1 | 32.6% (inactive)
CCN(CC(=O)NC1CCS(=O)(=O)C1)C(=O)/C=C/c1cccs1 (stereo not given) | -0.6% (inactive)

SMILES | inhibition
CCOC(=O)c1c(CC(C)C)csc1N | 34.4% (inactive)
COc1ccccc1C(=O)NNC(=O)c1ccccc1F | -3.9% (inactive)
CCc1nnc(NC(=O)CSc2nnc3c(C)cc4c(C)ccc(C)c4n23)s1 | 2.3% (inactive)
COC(=O)c1oc2ccccc2c1NC(=O)CN1CCCC1 | 6.8% (inactive)
Clc1ccc(CCNc2nc3ccccc3s2)cc1 | 1.2% (inactive)
CCOc1ccc(N(C(=O)C2CCCO2)C2C=CS(=O)(=O)C2)cc1 (stereo not given) | -4.8% (inactive)
Cc1ccc2c(c1)nnn2C1CCN(S(=O)(=O)c2ccc(C(=O)N3C(C)CCCC3C)cc2)CC1 (stereo not given) | 53% (active)
C=CCn1c(O)c(CN2CCOCC2)c(C)c(C#N)c1=O | 56.6% (active)
C=CCn1c(N)c(C(=O)Nc2ccc(C)c(C)c2)c2nc3ccccc3nc21 | 41.2% (inactive)
Nc1cccnc1-n1nc(C(F)(F)F)cc1C(F)(F)F | -0.6% (inactive)
Oc1ccc2ccccc2c1/C=N/c1nc2c(s1)CCCC2 | 46.1% (inactive)
CN(C)C(=C(C#N)C#N)N1CCN(c2ccc(Cl)c(Cl)c2)CC1 | 6.1% (inactive)
O=C1NC(c2ccc(-c3ccccc3[N+](=O)[O-])o2)C(C(=O)c2ccc(F)cc2)C(O)(C(F)(F)F)N1 (stereo not given) | 42.1% (inactive)
COc1ccc(S(=O)(=O)CCC(=O)N2c3ccccc3CC2C)cc1 (stereo not given) | 2% (inactive)
CCC(C)(C)NC(=O)c1cc(C(=O)OC)cc([N+](=O)[O-])c1 | -6.6% (inactive)
Cc1ccc(C)c(CN2CCNC2=O)c1 | -0.9% (inactive)
CN(C)c1ccc(C(=O)/C=C/c2ccco2)cc1 | 38.7% (inactive)
Cc1ccc2cccc(OCCOCCOc3ccccc3Br)c2n1 | 35.7% (inactive)
CC(=O)NC(=S)Nc1sc2c(c1C(N)=O)CCC(C)C2 (stereo not given) | -3% (inactive)
CC1(c2ccc(Cl)cc2Cl)OCC(Cn2ccnc2)O1 (stereo not given) | 3.5% (inactive)
O=C1c2ccccc2C(Nc2ccc3c(c2)OCO3)N1Cc1ccco1 (stereo not given) | 57.7% (active)
O=C(Nc1cccc(S(=O)(=O)Nc2ccccc2Cl)c1)c1ccc(Cl)nc1 | 7.3% (inactive)
CC(C)c1ccc(OC(=O)NCCO)cc1 | 9.1% (inactive)
COC(=O)/C=c1/s/c(=C(\C#N)C(=O)NCc2ccco2)n(-c2ccccc2)c1=O | -5.5% (inactive)
COc1cc(N2CCCC2)c(OC)cc1/C=C(/C#N)c1ccc(Br)cc1 | 13.6% (inactive)

SMILES | inhibition
Cc1[nH]n(-c2ccccc2)c(=O)c1C(c1ccccc1C(=O)O)c1c(C)[nH]n(-c2ccccc2)c1=O | -21.9% (inactive)
Clc1cccc(Cl)c1Cn1cnc2c(N3CCCCCC3)ncnc21 | 14.8% (inactive)
COc1cc(CN2CCC(C(=O)NC3CCCC3)CC2)cc(Br)c1O | 14.6% (inactive)
Oc1ccc(Br)cc1C=Nc1ccc2c3c(cccc13)CC2 | 67.1% (active)
CC(=O)OCCNc1cc(N2CCN(C)CC2)c2noc3c2c1C(=O)c1ccccc1-3 | 50.5% (active)
COc1ccc2c(c1)[nH]c1c(=O)n(Cc3ccco3)cnc12 | 20.7% (inactive)
COc1cc(-c2nc3ccccn3c2/N=C/c2ccccc2)ccc1O | 14.6% (inactive)
Cc1ccc2c(c1)c1c(n2CC(O)CNC(C)(C)C)CCCC1 (stereo not given) | 27.9% (inactive)
CCN1CCc2c(C#N)c(N3CCOCC3)nc(NCc3ccccc3)c2C1 | 19.3% (inactive)
CCOc1cc(NC(=S)Nc2ccccc2)c(OCC)cc1NC(=O)c1ccccc1 | 7.3% (inactive)
CCOc1c(O)ccc(C2NC(=O)NC(C)=C2C(=O)OC)c1[N+](=O)[O-] (stereo not given) | 50.9% (active)
CN(C)c1ccc(N=Cc2nc(-c3ccccc3)oc2O)cc1 | 31% (inactive)
N#CC1=C(N)C(C#N)(C#N)C(c2ccc[nH]2)C2CCCC=C12 (stereo not given) | 35.1% (inactive)
COc1cccc(C2CC(=O)N3CN(c4cccc(Cl)c4C)CSC3=C2C#N)c1OC (stereo not given) | 0.2% (inactive)
Cc1ccc(O)c(N=CC2=C(O)c3ccccc3C2=O)c1 | 15.3% (inactive)
Cc1ccc(NC(=S)Nc2ccc3cn[nH]c3c2)cc1C | 15.4% (inactive)
Cc1cc(N2CCCC2=O)c(N)cc1N | 4.5% (inactive)
O=C1CN(C(=O)c2cc(Br)c(Br)s2)c2ccccc2N1 | 61.5% (active)
CCCCc1cc(=O)oc2cc(O)cc(O)c12 | 64% (active)
O=C(COC(=O)c1cc(=O)c2ccccc2o1)NC1CCCC1 | 30.5% (inactive)
O=C1CC(NCc2ccc3c(c2)OCO3)C(=O)N1CCc1ccccc1 (stereo not given) | 1% (inactive)
CC(C)C(=O)NC(c1ccco1)c1ccc2cccnc2c1O (stereo not given) | 37.8% (inactive)
CN=C(Nc1cccc(OC)c1)SC1CC(=O)N(c2ccc(C(=O)O)cc2)C1=O (stereo not given) | 8.7% (inactive)
CC(C)(C)c1ccc(C(=O)NNc2cc(N3CCOCC3)nc(N3CCOCC3)n2)cc1 | 48.8% (inactive)
Cc1noc(C(=O)Nc2ccccc2C(F)(F)F)c1Cl | 59.4% (active)
